Experimental data: PubChem BioAssay AID602244 (Sanford-Burnham Center for Chemical Genomics, 2012)
In all, about 360,000 compounds went through this assay and about 1,300 (0.36%) were called active. Only a selection was taken, and actives are over-represented in it overall. Unmarked numbers belong to inactive results. No stated cut-off is given here; in the data, active means inhibition above about 34% (passing the limit was not always enough); inactive means the rest.

biological target: C-X-C chemokine receptor type 6 (Homo sapiens) (UniProt O00574); assay: blockade of CXCL16-induced CXCR6 beta-arrestin recruitment – cell-based, luminescence, CHO-K1 PathHunter, 1536-well, primary screen (AID 602244); details: at 20 µM, stronger effect = higher value;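 further: antagonist mode with CXCL16 agonist at 10 nM final; 0% = 10 nM CXCL16 with DMSO and 100% = unstimulated wells without agonist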
Sequence (O00574 whole entry, looked up): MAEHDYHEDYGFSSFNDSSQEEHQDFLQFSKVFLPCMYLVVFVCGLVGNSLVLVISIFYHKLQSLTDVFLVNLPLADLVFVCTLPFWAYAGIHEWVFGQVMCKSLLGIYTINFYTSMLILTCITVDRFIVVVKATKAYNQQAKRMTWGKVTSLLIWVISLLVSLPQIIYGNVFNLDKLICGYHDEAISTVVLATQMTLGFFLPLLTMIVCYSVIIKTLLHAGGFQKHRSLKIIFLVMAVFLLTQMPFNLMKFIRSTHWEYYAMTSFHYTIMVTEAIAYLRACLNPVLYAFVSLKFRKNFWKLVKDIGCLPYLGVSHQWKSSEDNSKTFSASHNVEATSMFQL

Q: With `O=C(COc1nsnc1N1CCOCC1)Nc1ccccc1Cl` as the compound, how does the inhibition read?
A: -3.6%

Q: With `CC(=O)N/C(=C\c1ccc(F)cc1)C(=O)NC(Cc1ccccc1)C(=O)O` (stereo not drawn) as the compound, how does the inhibition read?
A: 1.6%

Q: `CC1CN(CC(=O)NC(C)c2ccccc2)CC(C)O1` (stereo not drawn) was tested. Which inhibition did it give?
A: 4.8%

Q: For `Cc1ccc(N2C(=O)SC(N(CC(=O)O)c3ccc(C)cc3)C2=O)cc1` (stereo not drawn), which inhibition is on record?
A: 4%

Q: With `CC(C)c1ccc(S(=O)(=O)N2CCC3(CC2)OCCO3)cc1` as the compound, how does the inhibition read?
A: -0.4%

Q: With `O=C(c1ccc(Cl)c(S(=O)(=O)N2CCCCCC2)c1)N1CCN(c2ccc(O)cc2)CC1` as the compound, how does the inhibition read?
A: -20.6%

Q: Which inhibition does the source give for `COC(=O)c1ccc(S(=O)(=O)N2CCC(c3nc4ccccc4o3)CC2)cc1` here?
A: 1.2%

Q: Which inhibition does the source give for `O=C(OC1CCCCC1=O)c1cccc(S(=O)(=O)NCc2ccccc2)c1` (stereo not drawn) here?
A: 7.3%

Q: `COc1cccc2sc(N(CCCN(C)C)C(=O)CCS(=O)(=O)c3ccccc3)nc12` was tested. Which inhibition did it give?
A: 44.2% (active)

Q: For `Cc1ccc(S(=O)(=O)N2CCOCC2)cc1NC(=O)c1ccncc1`, which inhibition is on record?
A: -5.9%

Q: How did the inhibition turn out when `CC(NC(=S)NNS(=O)(=O)c1ccc(C(C)(C)C)cc1)c1ccccc1` (stereo not drawn) was run?
A: -0.6%

Q: `O=C1/C(=C\c2ccc([N+](=O)[O-])cc2)CS(=O)(=O)C/C1=C/c1ccc([N+](=O)[O-])cc1` was tested. Which inhibition did it give?
A: 96.9% (active)

Q: Which inhibition does the source give for `O=C(NN1CCOCC1)c1cccc(F)c1` here?
A: 0.7%

Q: With `CSCCC(NC(=O)COc1ccccc1)C(=O)OCc1ccc(Cl)cc1` (stereo not drawn) as the compound, how does the inhibition read?
A: 2.7%

Q: For `CC(C)c1nc2sc3c(c2c(=O)n1N)CC(C)(C)OC3`, which inhibition is on record?
A: 2.4%

Q: `Nc1nnc(C2CCCC2)s1` was tested. Which inhibition did it give?
A: -3.7%

Q: Which inhibition does the source give for `CCCCCCCCCCOC(=O)C[N+](C)(C)CC1CCCCC1O` (stereo not drawn) here?
A: 57.1% (active)

Q: Which inhibition does the source give for `O=C(c1ccccc1)C(Cn1cncn1)C(Sc1ccccc1)c1ccccc1` (stereo not drawn) here?
A: 5.2%

Q: With `O=[N+]([O-])/C=C/c1ccc2c(ccn2Cc2ccccc2)c1` as the compound, how does the inhibition read?
A: 73.1% (active)

Q: For `Cc1ccc(/C=N/NC(=O)CSc2nc3ccccc3o2)cc1`, which inhibition is on record?
A: -6.5%

Q: `COc1ccc(C2NC(=O)C(=O)/C2=C(\O)c2ccc(Cl)cc2)cc1OC` (stereo not drawn) was tested. Which inhibition did it give?
A: 0.4%

Q: Which inhibition does the source give for `NC(=O)C1(Nc2ccc([N+](=O)[O-])cc2)CCCC1` here?
A: 1.8%

Q: `CCC(=O)OCCNc1nc(-c2ccccc2)nc2ccccc12` was tested. Which inhibition did it give?
A: 40.8% (active)

Q: For `CC(=O)Nc1ccc(S(=O)(=O)NCC2CCC(C(=O)NCCc3ccccc3)CC2)cc1` (stereo not drawn), which inhibition is on record?
A: 6.1%

Q: `NC(=O)C1=C[C@@H](c2ccc3c(c2)OCO3)C[C@@H](OCCCCO)O1` was tested. Which inhibition did it give?
A: 1.5%

Q: With `O=C(/C=C/Sc1ncn[nH]1)c1ccc(Cl)cc1` as the compound, how does the inhibition read?
A: 17.1%

Q: For `CCOC(=O)N1CCC(N2Cc3cccc(C(=O)Nc4ccc(S(=O)(=O)N(CC)CC)cc4)c3C2=O)CC1`, which inhibition is on record?
A: -2.9%

Q: For `O=C(CSc1nc2cc3c(cc2c(=O)n1CCC1=CCCCC1)OCO3)NCc1ccco1`, which inhibition is on record?
A: 6.1%

Q: How did the inhibition turn out when `Cc1ccc(C(=O)CNc2ccc(F)cc2)cc1` was run?
A: 46.4% (active)

Q: For `CC(CC(=O)Nc1ccc(F)cc1F)S(=O)(=O)c1ccc2c(c1)NC(=O)CO2` (stereo not drawn), which inhibition is on record?
A: 6.2%

Q: `O=C(NNC(=S)NCCCN1CCOCC1)c1ccncc1` was tested. Which inhibition did it give?
A: 3.2%

Q: Which inhibition does the source give for `CC(=O)Nc1cc(-c2ccc(N3CCN(C)CC3)cc2)cn2c(-c3cccc(C(=O)N(C)C)c3)cnc12` here?
A: -6.6%

Q: `C=CCC1(C#N)C(=S)NC(C)=C(C(=O)OCC)C1c1ccccc1` (stereo not drawn) was tested. Which inhibition did it give?
A: -3.2%

Q: For `c1ccc(-n2cccc2)c(N2CCCCC2)c1`, which inhibition is on record?
A: -7.4%

Q: How did the inhibition turn out when `CC(=O)N1Cc2ccccc2CC1C(=O)O` (stereo not drawn) was run?
A: 8%

Q: Which inhibition does the source give for `CCCCCOC(=O)c1ccc(N2C(=O)C3C4C=CC(C4)C3C2=O)cc1` (stereo not drawn) here?
A: 4.9%

Q: With `O=[N+]([O-])c1ccc(N=NNc2ccc([N+](=O)[O-])cc2)cc1` as the compound, how does the inhibition read?
A: 39.7% (active)

Q: `O=C(Cc1ccccc1)N1CCN(S(=O)(=O)c2ccc([N+](=O)[O-])cc2)CC1` was tested. Which inhibition did it give?
A: -15.5%

Q: How did the inhibition turn out when `CCCNC(=O)C1(C)CCCN(C(=O)c2oc3ccccc3c2C)C1` (stereo not drawn) was run?
A: 6.5%

Q: Which inhibition does the source give for `O=C(OCC(=O)N1CCc2ccccc21)C1CCCN1S(=O)(=O)c1ccc(Cl)cc1` (stereo not drawn) here?
A: -11.4%

Q: For `CSCCC(NC(=O)COc1ccccc1)C(=O)OCC(=O)c1cc2ccccc2o1` (stereo not drawn), which inhibition is on record?
A: 37.7% (active)

Q: For `Cc1ccc(C(=O)NC2CCN(C(=O)Nc3ccc(F)cc3)CC2)cc1`, which inhibition is on record?
A: -6%

Q: How did the inhibition turn out when `CCCCc1nc2ccccc2c(NC(=O)CN2CCN(C)CC2)c1CCC` was run?
A: 2.4%

Q: How did the inhibition turn out when `CC(C)(C)C1CCC(=NNC(=O)c2ccc(Br)o2)CC1` (stereo not drawn) was run?
A: -5%

Q: Which inhibition does the source give for `CC1=C/C(=N\OS(=O)(=O)c2ccccc2)C=CC1=O` here?
A: 62% (active)

Q: With `O=C1NCC(c2ccccc2)(c2ccccc2)C(=O)N1` as the compound, how does the inhibition read?
A: 3.6%

Q: Which inhibition does the source give for `O=C(Nc1ccccc1C(=O)N1CCCCCC1)c1ccccc1Cl` here?
A: 10.2%

Q: How did the inhibition turn out when `O=C(NCc1ccccc1)C1c2ccccc2OCC(=O)N1CCCN1CCOCC1` (stereo not drawn) was run?
A: 3.7%

Q: How did the inhibition turn out when `Cc1cccc(NC(=O)Cn2cc(C(=O)c3ccco3)c3ccccc32)c1` was run?
A: 4.5%

Q: Which inhibition does the source give for `Cc1oc2cc([N+](=O)[O-])c(O)c([N+](=O)[O-])c2c1C(=O)c1ccc(Br)cc1` here?
A: 25.7%

Q: How did the inhibition turn out when `CC(=O)/C(=N\Nc1ccc(Cl)cc1Cl)Sc1cccc2cccnc12` was run?
A: 46.4% (active)

Q: How did the inhibition turn out when `Cc1ccc(S(=O)(=O)N2CC[C@H]3[C@@H](C2)C(=O)C[C@@H](c2ccccc2)N3S(=O)(=O)c2ccc(C)cc2)cc1` was run?
A: -1.4%

Q: With `O=C(NCCc1ccccc1)C1CCC(Cn2c(=O)c3ccccc3n(Cc3cccnc3)c2=O)CC1` (stereo not drawn) as the compound, how does the inhibition read?
A: -5.3%

Q: For `CC1CCC(NS(=O)(=O)c2ccc3c(c2)CC(=O)N3)CC1` (stereo not drawn), which inhibition is on record?
A: -9.8%

Q: For `Cc1ccc(-c2ccnc3[nH]n(-c4ccccc4)c(=O)c23)cc1`, which inhibition is on record?
A: 12.9%

Q: Which inhibition does the source give for `COc1cccc(CNC(=O)C2CCN(S(=O)(=O)c3cccc4cccnc34)CC2)c1` here?
A: -1.1%

Q: How did the inhibition turn out when `Cc1ccc(-c2noc(CCC(=O)Nc3ccccc3N3CCN(C)CC3)n2)cc1` was run?
A: 6%

Q: For `Oc1ccc2ccccc2c1N=Nc1nccs1`, which inhibition is on record?
A: 65.1% (active)

Q: For `CC1(C)OC(=O)C2=C(C[C@@H](C3CCCCC3)O[C@@H]2c2ccc(Cl)cc2)O1`, which inhibition is on record?
A: 8.1%

Q: For `OCCC1CN(Cc2cccc(OC3CCCC3)c2)CCN1Cc1ccsc1` (stereo not drawn), which inhibition is on record?
A: 4.2%

Q: How did the inhibition turn out when `COc1ccccc1OCCNC(=O)c1cc([N+](=O)[O-])cc([N+](=O)[O-])c1` was run?
A: -9.6%

Q: `COc1ccc(S(=O)(=O)N(C)CC(=O)N2CCCC2)cc1Cl` was tested. Which inhibition did it give?
A: -1.8%

Q: `C/C(=N\NS(=O)(=O)c1ccc(Cl)cc1)c1ccc(NC(=O)c2ccco2)cc1` was tested. Which inhibition did it give?
A: 0.1%

Q: How did the inhibition turn out when `CCCNC(=O)c1onc(CSc2ccc(F)cc2)c1C(=O)NC(C)C` was run?
A: 2.3%

Q: With `Cc1cc(C)nc(S/C=C/C(=O)c2ccccc2)n1` as the compound, how does the inhibition read?
A: 46.1% (active)

Q: Which inhibition does the source give for `Cn1cccc1C(=O)NC(=O)COC(=O)Cc1coc2ccc3ccccc3c12` here?
A: -1.2%

Q: For `Cc1ccc(C23CC4CC(CC(C(=O)NCC(=O)O)(C4)C2)C3)cc1`, which inhibition is on record?
A: 1.5%

Q: `CCCC(=O)Nc1ncnc2c1ncn2[C@@H]1O[C@@H]2OP(=O)(O)OC[C@H]2[C@H]1OC(=O)CCC` was tested. Which inhibition did it give?
A: -1%

Q: `Nc1nc(Nc2ccccc2F)nc(NC2CCCCC2)c1[N+](=O)[O-]` was tested. Which inhibition did it give?
A: -0.8%

Q: With `CC1CCC(C(C)C)C(=O)/C1=C\c1ccc(NC(=O)CCC(=O)O)cc1` (stereo not drawn) as the compound, how does the inhibition read?
A: 1%

Q: `O=C1C(Cl)=C(Oc2ccccc2)C(=O)c2ccccc21` was tested. Which inhibition did it give?
A: 104% (active)

Q: Which inhibition does the source give for `CC(NC(=O)Nc1cccc([N+](=O)[O-])c1)c1ccc2c(c1)OCO2` (stereo not drawn) here?
A: 7.9%

Q: How did the inhibition turn out when `Cc1ccc(-n2[nH]c(C)c(/C=N/N3C(=O)c4cccc5cccc(c45)C3=O)c2=O)cc1` was run?
A: 48.5% (active)

Q: `CC(=O)Nc1cc(-c2ccc(N3CCN(C)CC3)cc2)cn2c(-c3ccc(F)cc3)cnc12` was tested. Which inhibition did it give?
A: 89.5% (active)

Q: `Cc1cccc(C(=O)Nc2ccc(Oc3cnccn3)cc2)c1` was tested. Which inhibition did it give?
A: 1.5%

Q: `CCCNC(=O)c1cc(C2CCCN(C(=O)c3ccc4c(c3)CCO4)C2)on1` (stereo not drawn) was tested. Which inhibition did it give?
A: -0.8%

Q: How did the inhibition turn out when `Cc1cc(C(=O)NCCCc2ccccc2)no1` was run?
A: 48.5% (active)

Q: With `CC(=O)c1cc(NC(=O)c2ccccc2)c(=O)oc1/C=C/N(C)C` as the compound, how does the inhibition read?
A: 9.9%

Q: For `CC1Cn2c(nnc2-c2cccs2)S1` (stereo not drawn), which inhibition is on record?
A: -1.1%

Q: How did the inhibition turn out when `O=C(COc1cccc2c1CCNC2=O)NC1CCCCC1` was run?
A: -2.3%

Q: `Cc1ccc(S(=O)(=O)CCC(=O)OCC(=O)N(C)Cc2ccccc2)cc1` was tested. Which inhibition did it give?
A: 0.4%

Q: Which inhibition does the source give for `O=S(=O)(NCc1ccccc1Br)c1ccccc1Br` here?
A: 4.3%

Q: How did the inhibition turn out when `O=C(O)c1ccc(NN=CC2=C(N3CCOCC3)/C(=C/c3ccccc3)CC2)cc1` was run?
A: -2.9%

Q: `CCCCOc1ccc(C(=O)NCC(=O)OCC(=O)c2c(N)n(C)c(=O)n(C)c2=O)cc1` was tested. Which inhibition did it give?
A: 2.3%

Q: Which inhibition does the source give for `COc1ccccc1-c1cc(NC(C)=O)c2ncc(-c3ccc(F)cc3)n2c1` here?
A: 8.7%

Q: How did the inhibition turn out when `CCC(=O)Nc1c(S(=O)(=O)c2ccccc2)c2nc3ccccc3nc2n1Cc1ccccc1` was run?
A: -4.6%

Q: Which inhibition does the source give for `CCOC(=O)N1CCC(Nc2c(NCCCN3CCN(CC)CC3)c(=O)c2=O)CC1` here?
A: 8.9%

Q: With `CN(CCc1ccccc1)C(=O)c1cccc(NC(=O)Cc2ccc([N+](=O)[O-])cc2)c1` as the compound, how does the inhibition read?
A: -6.9%

Q: How did the inhibition turn out when `CCCCc1nc2cc(C(=O)N3CCCCC3CCO)ccc2o1` (stereo not drawn) was run?
A: 4%

Q: `O=S(N1CCCCCC1)C12CC3CC(CC(C3)C1)C2` (stereo not drawn) was tested. Which inhibition did it give?
A: -6.4%

Q: `Cc1ccc(NC(=O)CCC(=O)c2ccc(Br)cc2)cc1` was tested. Which inhibition did it give?
A: -2.1%

Q: `CCCCc1ccc(S(=O)(=O)NC(=O)C2(C)CCN2C(=O)c2ccccc2)cc1` (stereo not drawn) was tested. Which inhibition did it give?
A: 7.2%

Q: Which inhibition does the source give for `Cc1cccc(NC(=O)c2nc(S(=O)(=O)Cc3ccccc3)ncc2Cl)c1` here?
A: 64.6% (active)
